Reference: PubChem BioAssay (NCATS)
A number with no mark means an inactive call. Results filed as inconclusive are left out. Active and inactive are the calls of the source. Unless noted, the call rests on the fitted dose curve; in most records, active means well fitted curve in the direction sought with a large enough effect; inconclusive means small, poorly fitted or top-dose-only effect, or another doubt; inactive means no such curve, though single readings can be large; an effect the other way counts as inactive or inconclusive.

Assays:
[1] = Stat Signaling Pathway (AID 446; active means well fitted curve in either direction with a large enough effect, not every such curve was filed as active;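 further: ME-180 cervical cancer cells given 40 pM IL-6 alongside compound; SIE-controlled beta-lactamase reporter measured as 460/530 nm FRET emission ratio; on the % scale 0 is the no-effect control and ±100 the full control effect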); conditions: ME-180 SIE beta-lactamase reporter, IL-6 stimulated, 5 h; at 17.2 µM (top of the series) unless noted
In short: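 IL-6/STAT signaling read in ME-180 cells via an SIE beta-lactamase reporter. Stimulus was 40 pM IL-6 (its AC50) for 5 hrs, so both activation and inhibition register.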

[2] = target: Glucocorticoid receptor (Homo sapiens) (UniProt P04150); test: GR-GFP Redistribution (AID 450;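 active means compounds whose dose series gives a full or clear partial fitted curve of increased nuclear translocation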; further: potency means the concentration at half of the fitted maximal effect)
Sequence of Glucocorticoid receptor (Homo sapiens) (P04150 whole entry, looked up): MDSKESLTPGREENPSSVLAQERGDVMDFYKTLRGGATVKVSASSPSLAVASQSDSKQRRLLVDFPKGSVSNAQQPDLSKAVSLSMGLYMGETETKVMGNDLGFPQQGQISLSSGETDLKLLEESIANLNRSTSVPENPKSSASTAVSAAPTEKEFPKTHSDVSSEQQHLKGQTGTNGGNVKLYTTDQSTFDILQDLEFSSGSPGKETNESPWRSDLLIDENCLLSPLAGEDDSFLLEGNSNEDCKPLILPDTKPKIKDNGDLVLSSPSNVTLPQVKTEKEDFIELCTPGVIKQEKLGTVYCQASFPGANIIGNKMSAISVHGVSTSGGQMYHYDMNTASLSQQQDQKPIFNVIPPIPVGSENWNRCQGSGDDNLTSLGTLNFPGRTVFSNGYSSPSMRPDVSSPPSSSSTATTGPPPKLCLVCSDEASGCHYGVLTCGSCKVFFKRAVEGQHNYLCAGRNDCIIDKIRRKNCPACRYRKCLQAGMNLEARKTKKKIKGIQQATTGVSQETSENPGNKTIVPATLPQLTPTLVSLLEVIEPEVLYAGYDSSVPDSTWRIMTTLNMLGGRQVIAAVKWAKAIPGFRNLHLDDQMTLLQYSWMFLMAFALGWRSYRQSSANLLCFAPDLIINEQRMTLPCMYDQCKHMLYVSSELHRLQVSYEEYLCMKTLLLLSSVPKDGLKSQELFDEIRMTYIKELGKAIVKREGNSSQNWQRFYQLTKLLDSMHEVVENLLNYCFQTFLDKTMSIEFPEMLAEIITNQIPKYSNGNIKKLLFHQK

[3] = NFAT Signaling Pathway (AID 444; active means well fitted curve in either direction with a large enough effect, not every such curve was filed as active;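 further: carbachol stimulus at about its EC50 of 1 µM final; on the % scale 0 is the no-effect control and ±100 the full control effect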); conditions: Jurkat NFAT-bla M1, carbachol, beta-lactamase ratio, 5 h; at 17.2 µM (top of the series) unless noted
In short: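 Read-out: CCF4 FRET ratio (460 nm/530 nm) after 1 h RT dye loading, used for %activity and AC50 from titration series. Cells: Jurkat NFAT-β-lactamase/M1 line, treated with compound plus 1 uM carbachol for 5 h, 37 °C.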

[4] = qHTS Assay for Identification of Small Molecule Agonists for Hypoxia Response Element Signaling Pathway (AID 914; active means well fitted activation curve with a large enough effect in the signal ratio, with a control signal flat, not every such curve was filed as active; the % refers to the signal ratio; further: potency means the concentration at half of the fitted maximal effect; on activation: % of control where 0% means no effect); conditions: ME-180 (cervical carcinoma) HRE-bla reporter, beta-lactamase ratio, CoCl2, 17 h; activation: active compounds read high
In short: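 Read-out: CCF4 FRET ratio of 460nm to 530nm emission (excitation 405nm) after 2.5 hours at room temperature, taken from HRE-bla ME-180 cells that had been exposed to compound and EC50 CoCl2 for 17 hours.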

[5] = target: Mitogen-activated protein kinase 10 (Mus musculus) (UniProt Q61831); test: JNK3 AlphaScreen Assay (AID 530; active means well fitted curve in either direction with a large enough effect, not every such curve was filed as active;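 further: kinase came from lysate of stimulated human HepG2 cells; signal reports phosphorylation of biotinylated GST-cJun 1-79 at Ser73 with 10 µM ATP; on the % scale 0 is the no-effect control and ±100 the full control effect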)
In short: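 Room-temperature AlphaScreen kinase assay; pre-activated HepG2 lysate as JNK3 source, biotin-GST-cJun(1-79) substrate, 10 uM ATP, compound 15 min preincubation.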

[6] = target: 3',5'-cyclic-AMP phosphodiesterase 4B (Homo sapiens) (UniProt Q07343); test: qHTS Assay for Inhibitors of PDE-IV (AID 607; active means well fitted activation curve with a large enough effect in the main read-out, with a control signal flat, not every such curve was filed as active; further: % of control where 0% means no effect)
Sequence of 3',5'-cyclic-AMP phosphodiesterase 4B (Homo sapiens) (Q07343 whole entry, looked up): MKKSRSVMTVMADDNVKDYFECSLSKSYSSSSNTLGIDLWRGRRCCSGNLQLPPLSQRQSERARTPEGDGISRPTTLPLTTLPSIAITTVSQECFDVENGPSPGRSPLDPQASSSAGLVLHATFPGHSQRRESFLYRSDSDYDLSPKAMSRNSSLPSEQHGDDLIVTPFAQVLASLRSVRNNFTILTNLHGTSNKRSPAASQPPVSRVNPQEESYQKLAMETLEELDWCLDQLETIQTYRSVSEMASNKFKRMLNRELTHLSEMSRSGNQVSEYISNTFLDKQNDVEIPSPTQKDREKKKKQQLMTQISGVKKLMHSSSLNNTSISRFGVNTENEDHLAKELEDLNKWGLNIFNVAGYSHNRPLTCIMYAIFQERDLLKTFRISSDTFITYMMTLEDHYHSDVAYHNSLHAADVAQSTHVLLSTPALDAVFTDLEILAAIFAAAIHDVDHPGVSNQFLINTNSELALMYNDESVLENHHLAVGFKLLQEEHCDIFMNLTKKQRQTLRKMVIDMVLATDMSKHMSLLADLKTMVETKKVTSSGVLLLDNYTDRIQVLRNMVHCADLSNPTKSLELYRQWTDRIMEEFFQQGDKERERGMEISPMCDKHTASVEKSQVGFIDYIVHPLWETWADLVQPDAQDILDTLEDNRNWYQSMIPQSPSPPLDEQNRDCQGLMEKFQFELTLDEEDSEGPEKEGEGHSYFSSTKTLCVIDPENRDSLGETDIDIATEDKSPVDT
In short: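 Live HEK293 cells with a modified cyclic nucleotide-gated (CNG) channel report intracellular cAMP via membrane-potential dye fluorescence (ex 535/em 590 nm). Endogenous PDE-IV was targeted. Compounds were tested at up to 22.9 uM final; RO 20-1724 100 uM served as control.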

[7] = target: ATP-dependent 6-phosphofructokinase (Trypanosoma brucei brucei) (UniProt O15648); test: qHTS Assay to Find Inhibitors of T. brucei phosphofructokinase: hit validation (AID 492961);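 further: luminescence reports ADP formed as PFK phosphorylates fructose-6-phosphate with ATP; on the % scale 0 is the no-effect control and ±100 the full control effect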
Sequence of ATP-dependent 6-phosphofructokinase (Trypanosoma brucei brucei) (O15648 whole entry, looked up): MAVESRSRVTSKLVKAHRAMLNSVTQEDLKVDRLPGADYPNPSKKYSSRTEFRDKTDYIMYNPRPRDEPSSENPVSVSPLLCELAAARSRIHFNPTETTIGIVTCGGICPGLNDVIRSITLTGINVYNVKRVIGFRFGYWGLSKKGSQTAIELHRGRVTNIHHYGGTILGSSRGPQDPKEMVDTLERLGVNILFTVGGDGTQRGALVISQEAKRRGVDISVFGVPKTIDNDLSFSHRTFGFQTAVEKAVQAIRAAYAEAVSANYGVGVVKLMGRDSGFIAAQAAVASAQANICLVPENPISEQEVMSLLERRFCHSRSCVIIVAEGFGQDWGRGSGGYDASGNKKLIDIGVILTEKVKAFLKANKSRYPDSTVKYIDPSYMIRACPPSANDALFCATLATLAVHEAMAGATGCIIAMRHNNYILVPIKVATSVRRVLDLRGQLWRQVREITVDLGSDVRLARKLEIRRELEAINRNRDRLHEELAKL
In short: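 In this biochemical qHTS validation, titrated compounds were tested against 1.25 nM PFK with 0.1 mM ATP and 0.5 mM F6P. Percent activity came from controls lacking or containing enzyme.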

[8] = target: Luciferin 4-monooxygenase (Photinus pyralis) (UniProt P08659); test: Biochemical firefly luciferase enzyme assay for NPC (AID 624030);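 further: purified P. pyralis luciferase at 10 nM with luciferin and ATP substrate; 0% = DMSO and -100% = full luciferase inhibition by PTC124 control; nearly all actives have a fitted effect of over 70% in size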
Sequence of Luciferin 4-monooxygenase (Photinus pyralis) (P08659 whole entry, looked up): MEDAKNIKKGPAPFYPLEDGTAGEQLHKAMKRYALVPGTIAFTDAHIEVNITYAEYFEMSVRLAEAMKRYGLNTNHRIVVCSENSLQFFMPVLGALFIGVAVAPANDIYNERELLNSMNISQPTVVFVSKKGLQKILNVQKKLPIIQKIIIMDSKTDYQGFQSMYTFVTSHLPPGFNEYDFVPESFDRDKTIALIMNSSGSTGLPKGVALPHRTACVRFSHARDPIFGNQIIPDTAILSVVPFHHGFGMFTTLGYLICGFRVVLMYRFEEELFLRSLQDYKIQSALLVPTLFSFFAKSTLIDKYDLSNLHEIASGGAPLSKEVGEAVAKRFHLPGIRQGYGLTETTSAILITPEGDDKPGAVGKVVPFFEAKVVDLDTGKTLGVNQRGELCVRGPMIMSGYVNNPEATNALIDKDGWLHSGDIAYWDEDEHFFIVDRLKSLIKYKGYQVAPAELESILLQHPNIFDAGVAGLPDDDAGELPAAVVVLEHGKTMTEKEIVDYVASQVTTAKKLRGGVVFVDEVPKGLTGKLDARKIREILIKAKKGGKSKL
In short: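 Direct inhibition of firefly luciferase enzyme (10 nM final, 50 mM Tris Acetate) assessed by luminescence within 5 minutes. Percent activity scaled between DMSO and PTC124 positive control, with concentration-effect curves classified by fit quality and response.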

[9] = S16 Schwann cell viability assay (CellTiter-Glo assay) (AID 624031);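 further: cellular ATP luminescence as a viability measure; plate controls were DMSO-treated cells for no effect and cell-free wells for full effect; nearly all actives have a fitted effect of over 70% in size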
In short: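 Luminescent ATP read-out (CellTiter-Glo) after 24 h compound exposure of native S16 rat Schwann cells at 37 °C. Signals were normalized between cell-free wells and DMSO-treated cells, set as 0% activity.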

[10] = S16 Schwann cell PMP22 intronic element firefly luciferase assay (AID 624032);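 further: plate controls were DMSO for no effect and PTC124 positive control mean for full effect; nearly all actives have a fitted effect of over 30% in size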
In short: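 Luciferase reporter of PMP22 intronic-element expression in stably transfected S16 rat Schwann cells, read by ONE-Glo luminescence after 24 h compound exposure at 37 C. Activity scaled between DMSO (0%) and positive-control PTC124; concentration-effect curves quality-classified.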

[11] = S16 Schwann cell PMP22 intronic element beta-lactamase assay (AID 624044; calls by dose curve; further: potency means the concentration at half of the fitted maximal effect; nearly all actives have a fitted effect of over 15% in size); conditions: S16 rat Schwann cells, PMP22 element beta-lactamase FRET, 24 h; ratio activity, negative = inhibition: at 38.3 µM (top of the series)
In short: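 Rat S16 Schwann cells with beta-Lac driven by a PMP22 intronic element, compound-treated 24 h at 37 °C. LiveBLAzer FRET B/G read: 460 nm normalized to potassium clavulanate vs DMSO; 535 nm FRET as viability; concentration-effect curves classified.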

7G8 = test: qHTS profiling for inhibitors of Plasmodium falciparum proliferation (AID 504749); further: nearly all actives have a fitted effect of over 60% in size; further: potency means the concentration at half of the fitted maximal effect;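 on activity, negative = inhibition: 0% = DMSO vehicle and full inhibition = artemisinin control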; conditions: P. falciparum in erythrocytes, SYBR Green DNA, 72 h; series mostly up to 28.7 µM
In short: (§1)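 Three-day growth assay of blood-stage parasites in erythrocytes (0.3% parasitemia, 2.5% hematocrit) at 37 C, 5% CO2, quantified by SYBR Green DNA staining after overnight detergent lysis.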

CP192 = test: as above; conditions: P. falciparum in erythrocytes, SYBR Green DNA, 72 h; series mostly up to 28.7 µM
In short: as §1

CP201 = test: as above; conditions: P. falciparum in erythrocytes, SYBR Green DNA, 72 h; series mostly up to 28.7 µM
In short: as §1

CP203 = test: as above; conditions: P. falciparum in erythrocytes, SYBR Green DNA, 72 h; series mostly up to 28.7 µM
In short: as §1

CP262 = test: as above; conditions: P. falciparum in erythrocytes, SYBR Green DNA, 72 h; series mostly up to 28.7 µM
In short: as §1

CP266 = test: as above; conditions: P. falciparum in erythrocytes, SYBR Green DNA, 72 h; series mostly up to 28.7 µM
In short: as §1

CP315 = test: as above; conditions: P. falciparum in erythrocytes, SYBR Green DNA, 72 h; series mostly up to 28.7 µM
In short: as §1

DIV14 = test: as above; conditions: P. falciparum in erythrocytes, SYBR Green DNA, 72 h; series mostly up to 28.7 µM
In short: as §1

FAB9 = test: as above; conditions: P. falciparum in erythrocytes, SYBR Green DNA, 72 h; series mostly up to 28.7 µM
In short: as §1

HB3 = test: as above; conditions: P. falciparum in erythrocytes, SYBR Green DNA, 72 h; series mostly up to 28.7 µM
In short: as §1

PC15 = test: as above; conditions: P. falciparum in erythrocytes, SYBR Green DNA, 72 h; series mostly up to 28.7 µM
In short: as §1

PC26 = test: as above; conditions: P. falciparum in erythrocytes, SYBR Green DNA, 72 h; series mostly up to 28.7 µM
In short: as §1

PC49 = test: as above; conditions: P. falciparum in erythrocytes, SYBR Green DNA, 72 h; series mostly up to 28.7 µM
In short: as §1

W2 = test: as above; conditions: P. falciparum in erythrocytes, SYBR Green DNA, 72 h; series mostly up to 28.7 µM
In short: as §1

CCOC(=O)c1[nH]c2ccc(Br)cc2c1NC(=O)CCN1CCC(C(=O)OCC)CC1
activity, negative = inhibition [1]: -11%
Potency [2]: > 20.6 µM

CN(C)c1ccc(NC(=O)c2sc(SCC(=O)Nc3nccs3)nc2N)cc1
activity change, negative = inhibition [3]: 2.32%
Potency [2]: > 20.6 µM

C=CCn1c(N)c(C(=O)Nc2ccccc2)c2nc3ccccc3nc21
activity change, negative = inhibition [3]: -5.29%
Potency [2]: > 20.6 µM
Potency [4]: 5.01 µM (active)

CN(Cc1ccccc1)c1ncnc2ccc(Br)cc12
activity change, negative = inhibition [3]: -9.63%
Potency [2]: > 20.6 µM

COc1cc([C@H]2c3cc4c(cc3[C@@H](O[C@H]3O[C@H]5CO[C@@H](C)O[C@H]5[C@@H](O)[C@@H]3O)[C@@H]3COC(=O)[C@H]23)OCO4)cc(OC)c1O
activity change, negative = inhibition [3]: -0.949%
activity, negative = inhibition [1]: -20.6%
Potency [5]: inactive
Potency [6]: inactive
Potency [7]: inactive
Potency [8]: inactive
Potency [9]: inactive
Potency [10]: inactive
Potency [11]: 4.46 µM (active)
Potency (7G8): 15.8 µM (active)
Potency (CP192): inactive
Potency (CP201): inactive
Potency (CP203): inactive
Potency (CP262): inactive
Potency (CP266): inactive
Potency (CP315): inactive
Potency (DIV14): inactive
Potency (FAB9): inactive
Potency (HB3): inactive
Potency (PC15): inactive
Potency (PC26): inactive
Potency (PC49): inactive
Potency (W2): 13.5 µM (active)

COc1cccc(OCCN2CCN(c3ncnc4c3cnn4-c3ccccc3)CC2)c1
activity change, negative = inhibition [3]: -29.6%
Potency [2]: > 20.6 µM

COCCCNc1nc2c(c(=O)[nH]c(=O)n2C)n1CC(O)COc1ccccc1 (centres undefined)
activity change, negative = inhibition [3]: 16.9%
activity, negative = inhibition [1]: -9.93%
Potency [2]: > 20.6 µM
activation [4]: -6.56%

CCOC(=O)C1/C(=N\O)CC(C)(O)C(C(=O)OCC)C1c1ccc(OC)c(OC)c1 (centres undefined)
activity change, negative = inhibition [3]: -0.404%
activity, negative = inhibition [1]: 0.164%
Potency [4]: 0.794 µM (active)

O=C(c1ccccc1)C(CCC(CN1CCOCC1)C(=O)c1ccccc1)CN1CCOCC1 (centres undefined)
activity, negative = inhibition [1]: -25.4%

O=C(Oc1oc(-c2ccco2)nc1C=Nc1ccccc1)c1ccco1
activity change, negative = inhibition [3]: -124% (active)
Potency [2]: > 20.6 µM

Cc1cc(-c2cc(-c3ccc(Cl)cc3)nc(N)c2C#N)co1
activity change, negative = inhibition [3]: 14.5%
Potency [2]: > 20.6 µM
Potency [4]: 7.94 µM (active)

N#CC1=C(SCC(=O)c2ccc(Cl)cc2)NC2=C(C(=O)CCC2)C1c1ccco1 (centres undefined)
activity change, negative = inhibition [3]: -22.4%
Potency [2]: > 20.6 µM
